Results reported in PubChem BioAssay AID1726 (National Center for Advancing Translational Sciences (NCATS), 2009).
Results filed as inconclusive are left out. Calls of active or inactive are those of the source. Calls follow the shape of the dose curve; as a rule, active = well fitted curve in the direction sought with a large enough effect; inconclusive = small, poorly fitted or top-dose-only effect, or effect the other way, or another doubt; inactive = no such curve, though single readings can be large or run the other way.

Molecular target: Epidermal growth factor receptor (Homo sapiens) (UniProt P00533)
Sequence (P00533 whole entry T790M/L858R, looked up): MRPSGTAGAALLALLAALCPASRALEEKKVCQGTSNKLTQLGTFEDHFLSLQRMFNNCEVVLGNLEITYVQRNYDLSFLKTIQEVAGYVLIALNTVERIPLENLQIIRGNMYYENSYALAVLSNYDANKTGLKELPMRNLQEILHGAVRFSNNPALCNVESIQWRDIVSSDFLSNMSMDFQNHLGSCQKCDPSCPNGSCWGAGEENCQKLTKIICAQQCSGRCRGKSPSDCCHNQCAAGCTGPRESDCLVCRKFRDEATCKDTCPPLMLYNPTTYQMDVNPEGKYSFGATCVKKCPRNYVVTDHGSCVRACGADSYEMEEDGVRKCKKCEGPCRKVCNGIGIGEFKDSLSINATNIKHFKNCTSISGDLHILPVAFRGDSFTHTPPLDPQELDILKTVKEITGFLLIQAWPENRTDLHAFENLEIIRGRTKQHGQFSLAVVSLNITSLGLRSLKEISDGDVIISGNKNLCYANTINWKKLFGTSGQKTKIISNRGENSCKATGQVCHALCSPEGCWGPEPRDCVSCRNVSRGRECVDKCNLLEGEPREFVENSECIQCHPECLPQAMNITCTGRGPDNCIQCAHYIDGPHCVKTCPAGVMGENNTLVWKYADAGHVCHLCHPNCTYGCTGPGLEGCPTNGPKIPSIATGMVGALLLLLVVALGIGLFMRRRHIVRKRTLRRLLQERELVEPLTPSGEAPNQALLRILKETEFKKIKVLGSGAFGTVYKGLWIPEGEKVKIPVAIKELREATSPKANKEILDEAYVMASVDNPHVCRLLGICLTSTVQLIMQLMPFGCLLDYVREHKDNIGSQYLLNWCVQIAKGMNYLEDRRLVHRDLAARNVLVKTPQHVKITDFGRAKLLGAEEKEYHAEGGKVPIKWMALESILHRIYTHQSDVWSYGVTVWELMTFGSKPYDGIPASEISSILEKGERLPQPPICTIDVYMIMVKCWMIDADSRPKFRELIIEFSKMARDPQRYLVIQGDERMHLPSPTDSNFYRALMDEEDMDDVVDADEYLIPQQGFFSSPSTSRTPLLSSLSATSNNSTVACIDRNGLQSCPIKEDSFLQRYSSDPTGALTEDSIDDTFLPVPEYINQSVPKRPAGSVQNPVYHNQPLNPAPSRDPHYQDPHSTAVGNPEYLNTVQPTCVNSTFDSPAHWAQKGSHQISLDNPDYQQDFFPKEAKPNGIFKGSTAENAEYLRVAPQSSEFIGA
Experiment: Assay for Inhibitors of the ERK Signaling Pathway using a Homogeneous Screening Assay: EGFR T790M/L858R Kinase Inhibition
Details: series mostly up to 65.8 µM
Description: qHTS Assay for Inhibitors of the ERK Signaling Pathway using a Homogeneous Screening Assay
NIH Chemical Genomics Center [NCGC]
NIH Molecular Libraries Screening Centers Network [MLSCN]
Assay Submitter (PI): Dr. Wei Zheng, NCGC/NIH
The Ras/extracellular-signal-regulated kinase (ERK) mitogen activated protein (MAP) kinase signaling pathway (ERK1/2 cascade) plays is a key role in transmitting signals from the cell surface to the nucleus (Nishida and Gotoh 1993; Chang and Karin, 2001). The cascade is initiated by the small G-protein Ras, which recruits Raf […], where activation occurs. Alternatively, this pathway can be activated by elevating intracellular cAMP.
Activation of the ERK pathway is essential in increased cell division and cell survival. Sustained and constitutive activation of the ERK pathway, however, has been linked to uncontrolled cell proliferation, increased cell survival, and tumor progression. Thus, the ERK has been as an attractive target for cancer chemotherapy in the past few years (Sebolt-Leopold and Herrera, 2004). […]
The HTRF kinase assay (components supplied as kit by Cisbio) was chosen for the EGFR and EGFR mutant enzyme assays that applied the time resolved fluorescence resonance energy transfer (TR-FRET) principle. […]

Cc1nc2c(=O)n(C)c(=O)nc-2n(C)n1
outcome: inactive

CN1CCN(c2cccc3c2C(=O)c2ccccc2C3=O)CC1
outcome: inactive
